Measured values published in PubChem BioAssay AID1508600 (Functional Genomics Laboratory (NCATS/FGL), 2020).
About 3,700 (7%) of roughly 53,000 sequences were called active. The entries come from a sample that favours actives as a whole. Values without a mark were called inactive.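 The calls were made as follows: active = gene knockdowns whose robust z-score for IL-1 alpha signal is at least 2 or at most -2, so actives lie on both sides; inactive = the rest.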

assay: Components of the Cytosolic LPS Sensing Pathway: Gene Identification via Genome-wide siRNA Screen; details: RAW264.7 macrophages, IL-1a HTRF, actives lie on both sides, screened at 100 nM (by protocol), cells primed 5 h with Pam3CSK4 first;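 also: robust z of the log signal after scaling to non-targeting control siRNA wells of the plate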
Summary of the method: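 Using IL-1a HTRF as read-out, the screen measured release from RAW264.7 cells after 48h siRNA knockdown (100 nM), 5 h Pam3CSK4 priming and 24 h cytosolic LipidA. Values were expressed relative to negative-control wells as robust z-scores.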

First: CCUUCUUAUUGCUUAACCCTT against Scd3
Second: GGAAGAAGAUAAAGAGCGGTT against Nrgn
The z-score of the first is higher: 0.279 for the first, -0.708 for the second.

First: AGUUCCAGGCGCAGAAACCTT against D8Ertd738e
Second: GGUUUUUCUUCUGCUGGUGTT against Olfr1256
The z-score of the first is lower: 1.46 for the first, 1.64 for the second.

First: CCGGCUAAAUCACCGUGCUTT against Clpb
Second: GCCCAAAAAGGAAUUAAUUTT against Pak3
The z-score of the first is lower: -0.647 for the first, -0.176 for the second.

First: CCUGGAGAUCCCUCACUUUTT against Olfr1351
Second: GCAGAUGCUUCGGUGAAAATT against Defb15
The z-score of the first is higher: 1.39 for the first, 0.998 for the second.

Going from CCCAUACAAAGCACUUACATT against Otub1 to GGACAAAUGGUAUUGUAGUTT against Coa5, the z-score falls from 0.589 to -1.72.

Going from GCCGUCUUGUGUGUAUCAATT against Olfr1342 to GGGAUAAAAACCAUGGUUUTT against Pramel27, the z-score rises from -0.186 to 0.113.

Going from GCACUUAUGGUUUAGAUGUTT against Prdm8 to GGAACUUAUAUCUGCGCCATT against Gprin3, the z-score rises from -0.127 to 0.868.

Going from AAAAGCUUCACCUAACUAUTT against Ascc1 to “GGUGACAGUUGUUCACAAATT against 4933405O20Rik”, the z-score falls from 1.73 to -1.4.

First: GGAAUCAUAUCAGAAACUATT against Pde4b
Second: GGGAGAGUCAAAAAAAGAUTT against Khdrbs1
The z-score of the first is higher: -0.475 for the first, -0.536 for the second.

First: GCCAGUACUUAGGUCUAAGTT against Mrps25
Second: GCCCUCAGGUGGUUCUUAATT against Heatr3
The z-score of the first is higher: 1.24 for the first, 0.443 for the second.

Going from CCAUGUCAACGACCAUCAUTT against Glis2 to GCACCUCCACAAGAAUGAATT against Six2, the z-score rises from 0.189 to 0.466.

Compared with GGAACAUUGACCAGAUAGUTT against Ankrd44, CCUUUGAGCCAGUUAUUUATT against Slc25a27 is higher in z-score: -1.44 for the first, 0.366 for the second.

First: GGAACAUCUACAUUGUGGCTT against Tspan14
Second: GGAAUUUGCUGCCCUCCUATT against Smad3
The z-score of the first is higher: 0.402 for the first, -0.206 for the second.

First: GCAGACUCUUCCAAGUAAUTT against Lrrc28
Second: GCUAGAUUUCUACUGUGUCTT against Mindy1
The z-score of the first is higher: 0.529 for the first, 0.527 for the second.

Compared with GCAAUUUUAGUUGGUGGAATT against Ddx24, GCGGAAGUCGAAUCUGUCUTT against Aga is lower in z-score: -0.112 for the first, -1.45 for the second.

Going from GGAAUUUGUCAGGUUCCAATT against Grik4 to GGUACGGUAUGGAGAUCGGTT against Atpaf2, the z-score falls from 0.859 to 0.593.

First: GGCAGAGCCAGGAUGUCUUTT against Msmb
Second: GGUAACUCUCCUUAGCCAGTT against Klk10
The z-score of the first is lower: -1.2 for the first, -0.0493 for the second.

First: GGACUCCCUGGAUUUCAGATT against Rapgef3
Second: GGCAGCUGAAGAUUAUGGATT against Tagln
The z-score of the first is lower: -1.34 for the first, 0.837 for the second.

Compared with GGCAAUAACAUUGCCUCGGTT against Igf1r, CCGAAAAUGUGGUAAAGUATT against Smg1 is higher in z-score: 0.632 for the first, 0.948 for the second.

Compared with GGGAUAAAGAUGAAGAACUTT against Tmem167b, GGAAGUCAAGAUCUCACCUTT against Lrrc25 is lower in z-score: 1.31 for the first, -0.864 for the second.

First: CGUUUGAUACCAAAGAUUUTT against Onecut3
Second: GCUGUAAGCUACCGUCUGUTT against Panx2
The z-score of the first is lower: -1.12 for the first, 1.54 for the second.

Compared with GGUAUCUACCAGUACGAGATT against Izumo4, CGGUGCACAACGUACCAAUTT against Srxn1 is higher in z-score: -1.59 for the first, -0.0189 for the second.

First: GGUAUCCCUAACUGGCAGUTT against Tro
Second: GGAAAUAAAUGGCAGCAUGTT against H2-T3
The z-score of the first is lower: -0.849 for the first, 1.47 for the second.

First: GGAUGAUUCAUUCAGUGAUTT against Adcy9
Second: CCAAAACUUUCCACUCUAATT against Ttc32
The z-score of the first is higher: 0.918 for the first, 0.175 for the second.

Going from CCCAAACUGAAUUAAGCAGTT against Spata7 to GGAAAACUACUAAAAAGUCTT against Zfp938, the z-score rises from -0.515 to -0.31.

First: GGUUACUCCUUUUUAUGUATT against Bex1
Second: GGCCACAAACAGAAUUAUCTT against Mrpl2
The z-score of the first is lower: -1.1 for the first, -0.219 for the second.

Going from GGAGAAAAAGGGAAAGAAUTT against Dlx4 to CCUAGUUUGGUGAUGAUGUTT against Atg10, the z-score falls from 0.0644 to -0.262.

Compared with GGUCAUUGAAAACUGUGCGTT against Sardh, GCAAGAGACCUUGUUAUAGTT against Cttnbp2nl is higher in z-score: -1.04 for the first, -0.426 for the second.

With GGACCUCAGUCACUUCCAATT against Etv4 the z-score was 2.93 (active).
For GGCUUUAAGAUCACACAAATT against Snrpa, the z-score was 2.09 (active).
With GGAAAAGUGACGGUAUCUATT against Rpsa the z-score was -2.04 (active).
With GGAAGACUGGUACACAUAATT against Tmem43 the z-score was -2.32 (active).
With GGAGUUGAAUGGCUCUGGATT against Usp26 the z-score was -2.11 (active).
With GGCAUCGUCACCAAACUGUTT against Fgf11 the z-score was -2.51 (active).
With CGGGCUGAAUGUGUUUGUGTT against Slc10a4 the z-score was 2.62 (active).
In the case of GGGUGAGCAGUACAUUCAATT against Plekhg6, the z-score is reported as 2.73 (active).
For CCCAACAACCAACUAUUUUTT against Kcna1, the z-score was 3.36 (active).
For CCAAGGGAAGAUUCAAAUUTT against Abcc8, the z-score was 2.29 (active).
With GCAUUAUGUCAGUAGCUCATT against Snrpb the z-score was -3.47 (active).
With GGCUCAAAGGAGGGUAGAGTT against Lcn8 the z-score was 3.18 (active).
For GGGACAAGUGGUUGAAACCTT against Prmt8, the z-score was -2.01 (active).
